In PubChem BioAssay (Tox21):
Several values for one entry are separate records, joined by “and”; a condition that tells them apart may be missing. Identical values can stand only once. Inconclusive results are not listed. Activity calls are given as the source filed them. Unless noted, the call rests on the fitted dose curve; in most records, active means well fitted curve in the direction sought with a large enough effect in the repeat runs; inconclusive means weak or mixed curves; inactive means no such curve, though single readings can be large; an effect the other way counts as inactive or inconclusive.

How the values were obtained:
[1] = qHTS assay for small molecule agonists of the p53 signaling pathway (AID 651631; calls by dose curve; further: nearly all actives have a fitted effect of over 15% in size; further: potency means the concentration at half of the fitted maximal effect)
Summary of the method: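 Quantitative high-throughput format: 4,000 p53RE-bla HCT-116 cells/well, 5 h pre-incubation, 16 h compound exposure at 37 °C, 2 h room-temperature substrate step, fluorescence intensity measured.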

[2] = qHTS assay for small molecules that induce genotoxicity in human embryonic kidney cells expressing luciferase-tagged ATAD5 (AID 651632); further: nearly all actives have a fitted effect of over 15% in size; further: potency means the concentration at half of the fitted maximal effect
Summary of the method: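 Concentration-response screen for ATAD5 upregulation in HEK293T luciferase reporter cells; 16 hr treatment at 37C, then luminescence after 30 min with Amplite at room temperature.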

[3] = qHTS assay for small molecule agonists of the p53 signaling pathway - cell viability (AID 651633; calls by dose curve; further: nearly all actives have a fitted effect of over 30% in size; further: potency means the concentration at half of the fitted maximal effect)
Summary of the method: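 p53RE-bla cells, seeded at 4,000 per well and rested 5 h at 37 C/5% CO2, received compounds in DMSO for 16 h at 37 C. CellTiter-Glo was then added, and luminescence was read after 30 min at room temperature to gauge cytotoxicity.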

[4] = qHTS assay for small molecule disruptors of the mitochondrial membrane potential - cell viability (AID 720634; calls by dose curve;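 further: human HepG2 liver cancer cells; series mostly up to about 83 µM; nearly all actives have a fitted effect of over 20% in size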)
Summary of the method: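 In this qHTS format, HepG2 cells plated overnight were pinned with compound, incubated 1 hr, and assayed for ATP luminescence with CellTiter-Glo after m-MPI dye addition.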

[5] = qHTS assay to test for compound auto fluorescence at 590 nm (red) in HepG2 cells (AID 720674)
Summary of the method: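 Intrinsic compound fluorescence in the red window (Ex/Em 540/590 nm) is measured in attached HepG2 cells exposed for 1 hr, DMSO vehicle as baseline, benchmarked to Rose Bengal sodium.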

[6] = qHTS assay to test for compound auto fluorescence at 535 nm (green) in HepG2 cells (AID 720675)
[7] = qHTS assay to test for compound auto fluorescence at 460 nm (blue) in HEK293 cells (AID 720678)
Summary of the method: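 After cell attachment (4-5 hr, 37C), compounds were pinned onto HEK293 monolayers in 10% dialyzed FBS medium. The blue channel (405/460 nm) was read following overnight culture. Equivalency was calculated against triamterene.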

[8] = qHTS assay to test for compound auto fluorescence at 590 nm (red) in HEK293 cells (AID 720679)
Summary of the method: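 Plates of HEK293 cells (10% dialyzed FBS) are treated with 23 nL compound or DMSO vehicle after a 4-5 hr attachment period, incubated overnight at 37C, and read for red fluorescence at 540/590nm.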

[9] = qHTS assay to test for compound auto fluorescence at 535 nm (green) in HEK293 cells (AID 720680)
[10] = qHTS assay to test for compound auto fluorescence at 460 nm (blue) in HEK293 cell free culture (AID 720681)
Summary of the method: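 Test compounds were pinned into cell-free culture medium (DMEM with 10% FBS) and fluorescence was read directly at Ex/Em 405/460 nm. Signals were expressed as fluorescence equivalents of triamterene, with DMSO vehicle as control.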

[11] = qHTS assay to test for compound auto fluorescence at 535 nm (green) in HEK293 cell free culture (AID 720682)
Summary of the method: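 Measurement is a direct plate read of green fluorescence (485 nm in, 535 nm out) after compound addition to serum-supplemented DMEM lacking cells, with fluorescein used to express intensities.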

[12] = qHTS assay to test for compound auto fluorescence at 590 nm (red) in HEK293 cell free culture (AID 720683)
Summary of the method: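 Tox21 10K library compounds were pinned into cell-free DMEM with 10% FBS and fluorescence was read at excitation 540 nm. Activity is expressed as Rose Bengal sodium equivalency.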

[13] = qHTS assay to test for compound auto fluorescence at 590 nm (red) in HepG2 cell free culture (AID 720684)
Summary of the method: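 Ex 540 / Em 590 nm read of compound in cell-free MEM (10% FBS). Rose Bengal sodium reference.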

[14] = qHTS assay to test for compound auto fluorescence at 460 nm (blue) in HepG2 cell free culture (AID 720685)
Summary of the method: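 Cell-free plates of MEM plus 10% FBS received 23 nL compound or DMSO vehicle; blue-channel (405/460 nm) intensity scored against triamterene as reference fluorophore.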

[15] = qHTS assay to test for compound auto fluorescence at 535 nm (green) in HepG2 cell free culture (AID 720686)
[16] = qHTS assay to test for compound auto fluorescence at 460 nm (blue) in HepG2 cells (AID 720687)
Summary of the method: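 Cells (2,000/well in MEM with 10% FBS) attached overnight at 37 C, then were exposed to compound or DMSO for 1 hr at 37 C, 5% CO2. Fluorescence read at Ex/Em 405/460 nm, expressed as triamterene-equivalent signal.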

[17] = target: Glucocorticoid receptor (Homo sapiens) (UniProt P04150); experiment: qHTS assay to identify small molecule agonists of the glucocorticoid receptor (GR) signaling pathway (AID 720691; active means well fitted activation curve with a large enough effect in the signal ratio in the repeat runs, not every such curve was filed as active; the % refers to the signal ratio)
Chain of Glucocorticoid receptor (Homo sapiens) (P04150 whole entry, looked up): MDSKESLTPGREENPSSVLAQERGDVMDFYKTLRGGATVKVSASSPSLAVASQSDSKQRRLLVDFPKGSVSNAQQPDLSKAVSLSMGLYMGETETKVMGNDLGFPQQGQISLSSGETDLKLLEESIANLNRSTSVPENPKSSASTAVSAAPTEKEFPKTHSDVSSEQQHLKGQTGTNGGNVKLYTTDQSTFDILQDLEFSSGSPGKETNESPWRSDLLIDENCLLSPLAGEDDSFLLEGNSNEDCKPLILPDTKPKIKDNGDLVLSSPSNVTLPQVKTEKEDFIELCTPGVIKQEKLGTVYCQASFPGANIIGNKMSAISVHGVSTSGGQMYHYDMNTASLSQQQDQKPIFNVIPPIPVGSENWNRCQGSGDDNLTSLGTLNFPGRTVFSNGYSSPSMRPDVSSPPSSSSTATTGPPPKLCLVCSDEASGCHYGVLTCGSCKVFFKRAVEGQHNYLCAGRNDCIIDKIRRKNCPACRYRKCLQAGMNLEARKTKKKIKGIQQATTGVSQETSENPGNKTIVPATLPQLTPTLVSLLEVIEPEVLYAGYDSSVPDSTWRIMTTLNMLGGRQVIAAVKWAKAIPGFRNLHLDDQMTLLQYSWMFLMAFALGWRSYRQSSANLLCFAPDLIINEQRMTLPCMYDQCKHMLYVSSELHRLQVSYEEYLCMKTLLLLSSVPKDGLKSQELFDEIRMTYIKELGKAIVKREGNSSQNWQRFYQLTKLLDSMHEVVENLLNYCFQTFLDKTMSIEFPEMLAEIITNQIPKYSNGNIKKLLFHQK
Summary of the method: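 Measures GR pathway activation through a GRE-beta-lactamase reporter stably integrated in HeLa cells, with 18 h compound treatment at 37 C and fluorescence detection using a FRET substrate.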

[18] = target: Glucocorticoid receptor (Homo sapiens) (UniProt P04150); experiment: qHTS assay to identify small molecule antagonists of the glucocorticoid receptor (GR) signaling pathway (AID 720692; active means well fitted inhibition curve with a large enough effect in the signal ratio in the repeat runs, not every such curve was filed as active; the % refers to the signal ratio; further: potency means the concentration at half of the fitted maximal effect)
Summary of the method: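 Tox21 10K library screened in concentration-response for blockade of dexamethasone (5 nM final)-induced GRE-bla reporter activity in HeLa cells; 18 h treatment, fluorescence read.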

[19] = qHTS assay for small molecule disruptors of the mitochondrial membrane potential (AID 720635); further: potency means the concentration at half of the fitted maximal effect
Summary of the method: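 HepG2 cells (2,000/well) attached overnight at 37C, then took compound for 1 hr at 37C, 5% CO2. Mito-MPS dye was added for 30 min; fluorescence was read at 490/535 nm (monomers) and 540/590 nm (aggregates).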

[20] = qHTS assay for small molecules that induce genotoxicity in human embryonic kidney cells expressing luciferase-tagged ATAD5 - cell viability (AID 651634; calls by dose curve; further: nearly all actives have a fitted effect of over 25% in size; further: potency means the concentration at half of the fitted maximal effect)
Summary of the method: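 15.5 hr compound or vehicle exposure of HEK293T cells expressing luciferase-tagged ATAD5 at 37C; live-cell protease activity is read by fluorescence after 30 min of CellTiter-Fluor.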

Measured: Potency

C1CCC(SSC2CCCCC2)CC1
inactive: [1] | [2] | [3] | [4] | [5] | [6] | [7] | [8] | [9] | [10] | [11] | [12] | [13] | [14] | [15] | [16] | [17] | [18]

Oc1c(I)cc(Cl)c2cccnc12
inactive: [2] | [4] | [5] | [6] | [7] | [8] | [9] | [10] | [11] | [12] | [13] | [14] | [15] | [16]
active: [1] 29.8 µM | [3] 16.8 µM and 19.3 µM | [19] 48.5 µM

CCC(=O)C(=O)CC
inactive: [1] | [2] | [3] | [4] | [5] | [6] | [7] | [8] | [9] | [10] | [11] | [12] | [13] | [14] | [15] | [16]

CCO[Si](OCC)(OCC)OCC
inactive: [1] | [2] | [3] | [4] | [5] | [6] | [7] | [8] | [9] | [10] | [11] | [12] | [13] | [14] | [15] | [17] | [18]

Nc1ccc(NCCO)c([N+](=O)[O-])c1
inactive: [1] | [2] | [3] | [4] | [5] | [6] | [7] | [8] | [9] | [10] | [11] | [13] | [14] | [15] | [16] | [17] | [18]
active: [19] 15.4 µM

Cc1nc(-c2ccc(Cl)cc2)oc1COC(C)(C)C(=O)O
inactive: [1] | [2] | [3] | [4] | [19] | [5] | [6] | [7] | [8] | [9] | [10] | [11] | [12] | [13] | [14] | [15] | [16] | [17] | [18]

O=C(/C=C/c1ccccc1)OC/C=C/c1ccccc1
inactive: [1] | [2] | [3] | [4] | [5] | [6] | [8] | [9] | [10] | [11] | [12] | [13] | [14] | [15] | [16] | [17] | [18]

O=c1[nH]c2ccccc2n1CCCN1CCN(C(c2ccccc2)c2ccccc2)CC1
inactive: [1] | [2] | [3] | [4] | [5] | [6] | [7] | [8] | [9] | [10] | [11] | [12] | [13] | [14] | [15] | [16] | [17]

OC12N=C(c3ccccc3)SC1Cc1cc(Cl)ccc12 (stereo not drawn)
inactive: [1] | [2] | [3] | [20] | [5] | [6] | [7] | [8] | [9] | [10] | [11] | [12] | [13] | [14] | [15] | [16]
active: [19] 17.2 µM

CC1=CCC(=C(C)C)CC1
inactive: [1] | [2] | [3] | [20] | [5] | [6] | [7] | [8] | [9] | [10] | [11] | [12] | [13] | [14] | [15] | [16]

CC(=O)c1ccc(C(C)=O)cc1
inactive: [1] | [2] | [3] | [4] | [19] | [5] | [6] | [7] | [8] | [9] | [10] | [11] | [12] | [13] | [14] | [15] | [16] | [17] | [18]

O=C(O)c1cc(N=Nc2ccc([N+](=O)[O-])cc2)ccc1O
active: [2] 15.1 µM | [19] 53.5 µM | [18] 27 µM
inactive: [1] | [3] | [5] | [6] | [7] | [8] | [9] | [10] | [11] | [12] | [13] | [14] | [15] | [16]

C=CC(=O)Nc1cc2c(Nc3ccc(F)c(Cl)c3)ncnc2cc1OCCCN1CCOCC1
active: [1] 11.9 µM | [3] 29.8 µM | [20] 10.6 µM | [18] 3.01 µM
inactive: [4] | [6] | [8] | [9] | [10] | [11] | [12] | [13] | [14] | [15] | [16] | [17]

COC(C)=O
inactive: [2] | [3] | [20] | [4] | [19] | [5] | [6] | [7] | [8] | [9] | [10] | [11] | [12] | [13] | [14] | [15] | [16] | [17] | [18]
